The full ranking holds about 16,000 sequences; the median of “rpm ratio (pull-down/input)” is about 0.94, and the highest 2% start at about 1.7. Shown is part of a subset that was picked to be rich in the highest values.
Target: T1, MBP-FoxP1dN (Mus musculus, UniProt P58462 326-579)
T1 sequence: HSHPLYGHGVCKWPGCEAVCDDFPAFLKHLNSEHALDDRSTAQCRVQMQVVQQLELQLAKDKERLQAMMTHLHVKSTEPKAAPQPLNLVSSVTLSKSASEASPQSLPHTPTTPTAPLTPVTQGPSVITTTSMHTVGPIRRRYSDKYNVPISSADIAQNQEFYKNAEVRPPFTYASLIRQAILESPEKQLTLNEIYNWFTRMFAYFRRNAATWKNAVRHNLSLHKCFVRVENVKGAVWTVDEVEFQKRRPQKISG
Assay: PD-seq (MBP pull-down with sequencing); 20 mM Tris-HCl pH 7.5, 100 mM NaCl, 1.5 mM MgCl2, 0.4 uM protein, 0.1 uM dsDNA library, 30 min, room temperature, amylose pull-down; high values mean tight binding
Settings: protein: recombinant; tags: His6-MBP; chain copies: 2; dsDNA, one strand shown
Outline: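 Protein and DNA were mixed at 0.4 µM and 0.1 µM and held for 30 min at room temperature in Tris pH 7.5 buffer with NaCl and MgCl2; the protein was a His6-MBP-tagged, N-terminally truncated mouse FoxP3 or FoxP1 fragment from E. coli, and the DNA a Klenow-filled double-stranded degenerate library. Amylose resin captured the complexes, which were washed three times. Binding is read as reads-per-million enrichment of pull-down versus input after Illumina sequencing, with replicates pooled.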

Sequence	binding signal
GATGATTGTTCTCCCAGCTGATGAATTAATGCCGTCGAGTAAACAAATTTTCCTAATCTTTCTGTTCAAGCGCCATCTAC	1.11 RPM ratio (pull-down/input)
GATGATTGTTCTCCCAGCTGATGAATTTTATTAGTCGAGTAAACAAATTTTCCTAATCTTTCTGTTCAAGCGCCATCTAC	1.28 RPM ratio (pull-down/input)
GATGATTGTTCTCCCAGCTGATGAATTTGTACCATCGAGTAAACAAATTTTCCTAATCTTTCTGTTCAAGCGCCATCTAC	1.17 RPM ratio (pull-down/input)
GATGATTGTTCTCCCAGCTGATGAATTTACTAAGTCGAGTAAACAAATTTTCCTAATCTTTCTGTTCAAGCGCCATCTAC	1.29 RPM ratio (pull-down/input)
GATGATTGTTCTCCCAGCTGATGAATTGTCATCATCGAGTAAACAAATTTTCCTAATCTTTCTGTTCAAGCGCCATCTAC	1.34 RPM ratio (pull-down/input)
GATGATTGTTCTCCCAGCTGATGAATTAATAACCTCGAGTAAACAAATTTTCCTAATCTTTCTGTTCAAGCGCCATCTAC	1 RPM ratio (pull-down/input)
GATGATTGTTCTCCCAGCTGATGAATTATGTTTGTCGAGTAAACAAATTTTCCTAATCTTTCTGTTCAAGCGCCATCTAC	2.67 RPM ratio (pull-down/input)
GATGATTGTTCTCCCAGCTGATGAATTCTTCATCTCGAGTAAACAAATTTTCCTAATCTTTCTGTTCAAGCGCCATCTAC	0.813 RPM ratio (pull-down/input)
GATGATTGTTCTCCCAGCTGATGAATTTACTTTATCGAGTAAACAAATTTTCCTAATCTTTCTGTTCAAGCGCCATCTAC	1.46 RPM ratio (pull-down/input)
GATGATTGTTCTCCCAGCTGATGAATTTTTTGGTTCGAGTAAACAAATTTTCCTAATCTTTCTGTTCAAGCGCCATCTAC	1.01 RPM ratio (pull-down/input)
GATGATTGTTCTCCCAGCTGATGAATTTCCGAGATCGAGTAAACAAATTTTCCTAATCTTTCTGTTCAAGCGCCATCTAC	0.797 RPM ratio (pull-down/input)
GATGATTGTTCTCCCAGCTGATGAATTATGCCACTCGAGTAAACAAATTTTCCTAATCTTTCTGTTCAAGCGCCATCTAC	1.06 RPM ratio (pull-down/input)
GATGATTGTTCTCCCAGCTGATGAATTGATCTAATCGAGTAAACAAATTTTCCTAATCTTTCTGTTCAAGCGCCATCTAC	1.19 RPM ratio (pull-down/input)
GATGATTGTTCTCCCAGCTGATGAATTACGGGGTTCGAGTAAACAAATTTTCCTAATCTTTCTGTTCAAGCGCCATCTAC	0.931 RPM ratio (pull-down/input)
GATGATTGTTCTCCCAGCTGATGAATTGTTATATTCGAGTAAACAAATTTTCCTAATCTTTCTGTTCAAGCGCCATCTAC	1.57 RPM ratio (pull-down/input)
GATGATTGTTCTCCCAGCTGATGAATTTTGATTATCGAGTAAACAAATTTTCCTAATCTTTCTGTTCAAGCGCCATCTAC	1.79 RPM ratio (pull-down/input)
GATGATTGTTCTCCCAGCTGATGAATTTATTTGATCGAGTAAACAAATTTTCCTAATCTTTCTGTTCAAGCGCCATCTAC	1.2 RPM ratio (pull-down/input)
GATGATTGTTCTCCCAGCTGATGAATTATCCATTTCGAGTAAACAAATTTTCCTAATCTTTCTGTTCAAGCGCCATCTAC	0.915 RPM ratio (pull-down/input)
GATGATTGTTCTCCCAGCTGATGAATTACACACATCGAGTAAACAAATTTTCCTAATCTTTCTGTTCAAGCGCCATCTAC	1.48 RPM ratio (pull-down/input)
GATGATTGTTCTCCCAGCTGATGAATTTCTAATATCGAGTAAACAAATTTTCCTAATCTTTCTGTTCAAGCGCCATCTAC	1.09 RPM ratio (pull-down/input)
GATGATTGTTCTCCCAGCTGATGAATTCAAGATCTCGAGTAAACAAATTTTCCTAATCTTTCTGTTCAAGCGCCATCTAC	0.814 RPM ratio (pull-down/input)
GATGATTGTTCTCCCAGCTGATGAATTTTTTTTATCGAGTAAACAAATTTTCCTAATCTTTCTGTTCAAGCGCCATCTAC	0.958 RPM ratio (pull-down/input)
GATGATTGTTCTCCCAGCTGATGAATTACATGGTTCGAGTAAACAAATTTTCCTAATCTTTCTGTTCAAGCGCCATCTAC	1.12 RPM ratio (pull-down/input)

Sequence	binding signal
GATGATTGTTCTCCCAGCTGATGAATTGTTTGCCTCGAGTAAACAAATTTTCCTAATCTTTCTGTTCAAGCGCCATCTAC	1.96 RPM ratio (pull-down/input)
GATGATTGTTCTCCCAGCTGATGAATTGTTGATCTCGAGTAAACAAATTTTCCTAATCTTTCTGTTCAAGCGCCATCTAC	2.06 RPM ratio (pull-down/input)
GATGATTGTTCTCCCAGCTGATGAATTTACATAATCGAGTAAACAAATTTTCCTAATCTTTCTGTTCAAGCGCCATCTAC	1.76 RPM ratio (pull-down/input)
GATGATTGTTCTCCCAGCTGATGAATTCAAAACATCGAGTAAACAAATTTTCCTAATCTTTCTGTTCAAGCGCCATCTAC	1.99 RPM ratio (pull-down/input)
GATGATTGTTCTCCCAGCTGATGAATTTGCTATTTCGAGTAAACAAATTTTCCTAATCTTTCTGTTCAAGCGCCATCTAC	1.17 RPM ratio (pull-down/input)
GATGATTGTTCTCCCAGCTGATGAATTTATTAAATCGAGTAAACAAATTTTCCTAATCTTTCTGTTCAAGCGCCATCTAC	1.39 RPM ratio (pull-down/input)
GATGATTGTTCTCCCAGCTGATGAATTGTGTACTTCGAGTAAACAAATTTTCCTAATCTTTCTGTTCAAGCGCCATCTAC	1.84 RPM ratio (pull-down/input)
GATGATTGTTCTCCCAGCTGATGAATTGGGGACCTCGAGTAAACAAATTTTCCTAATCTTTCTGTTCAAGCGCCATCTAC	0.742 RPM ratio (pull-down/input)
GATGATTGTTCTCCCAGCTGATGAATTTGTACGCTCGAGTAAACAAATTTTCCTAATCTTTCTGTTCAAGCGCCATCTAC	1.13 RPM ratio (pull-down/input)
GATGATTGTTCTCCCAGCTGATGAATTGTATCTTTCGAGTAAACAAATTTTCCTAATCTTTCTGTTCAAGCGCCATCTAC	1.31 RPM ratio (pull-down/input)
GATGATTGTTCTCCCAGCTGATGAATTTATATTTTCGAGTAAACAAATTTTCCTAATCTTTCTGTTCAAGCGCCATCTAC	2.37 RPM ratio (pull-down/input)
GATGATTGTTCTCCCAGCTGATGAATTTGTTTTATCGAGTAAACAAATTTTCCTAATCTTTCTGTTCAAGCGCCATCTAC	1.78 RPM ratio (pull-down/input)
GATGATTGTTCTCCCAGCTGATGAATTATTTTAGTCGAGTAAACAAATTTTCCTAATCTTTCTGTTCAAGCGCCATCTAC	1.21 RPM ratio (pull-down/input)
GATGATTGTTCTCCCAGCTGATGAATTCGATTCTTCGAGTAAACAAATTTTCCTAATCTTTCTGTTCAAGCGCCATCTAC	0.855 RPM ratio (pull-down/input)
GATGATTGTTCTCCCAGCTGATGAATTATTTTGGTCGAGTAAACAAATTTTCCTAATCTTTCTGTTCAAGCGCCATCTAC	1.35 RPM ratio (pull-down/input)
GATGATTGTTCTCCCAGCTGATGAATTGTAAAAGTCGAGTAAACAAATTTTCCTAATCTTTCTGTTCAAGCGCCATCTAC	0.943 RPM ratio (pull-down/input)
GATGATTGTTCTCCCAGCTGATGAATTGTTTAGATCGAGTAAACAAATTTTCCTAATCTTTCTGTTCAAGCGCCATCTAC	2.19 RPM ratio (pull-down/input)
GATGATTGTTCTCCCAGCTGATGAATTACAATGTTCGAGTAAACAAATTTTCCTAATCTTTCTGTTCAAGCGCCATCTAC	1.4 RPM ratio (pull-down/input)
GATGATTGTTCTCCCAGCTGATGAATTTATTTTATCGAGTAAACAAATTTTCCTAATCTTTCTGTTCAAGCGCCATCTAC	1.46 RPM ratio (pull-down/input)
GATGATTGTTCTCCCAGCTGATGAATTTTGAGGGTCGAGTAAACAAATTTTCCTAATCTTTCTGTTCAAGCGCCATCTAC	0.774 RPM ratio (pull-down/input)
GATGATTGTTCTCCCAGCTGATGAATTTCTGTGGTCGAGTAAACAAATTTTCCTAATCTTTCTGTTCAAGCGCCATCTAC	0.924 RPM ratio (pull-down/input)
GATGATTGTTCTCCCAGCTGATGAATTCTGTGTTTCGAGTAAACAAATTTTCCTAATCTTTCTGTTCAAGCGCCATCTAC	1.14 RPM ratio (pull-down/input)
